Experimental data from PubChem BioAssay AID1850 (Southern Research Specialized Biocontainment Screening …, 2009).
The campaign covered roughly 310,000 compounds. About 1,000 (0.32%) were called active. No rule for the calls is given here. A selection follows. Potency and affinity values are given separately.

assay: PhoP regulon inhibitors, Salmonella typhi PhoP promoter GFP reporter, confirmatory (AID 1850); details: fluorescence, 4 h, at 50 µM, hits give high values;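 also: 0% = induced wells with vehicle and 100% = uninduced wells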

Row | SMILES | inhibition
1 | C/C(CC(=O)Nc1ccccc1C(F)(F)F)=N\NC(=O)c1cnccn1 | -1.08% (inactive)
2 | CCCn1c(O)c(N=NC(=O)CNC(=O)Cc2ccc(OC)cc2)c2ccccc21 | -19.2% (inactive)
3 | CCCN(CCC)S(=O)(=O)c1cccc(C(=O)N=c2sccn2C)c1 | -5.43% (inactive)
4 | Cc1cccc(NC(=O)c2cc([N+](=O)[O-])ccc2Cl)c1O | -4.69% (inactive)
5 | CCOc1cc(C(=O)Nc2ccc3c(c2)OCO3)ccc1OCCOc1ccccc1Cl | -0.32% (inactive)
6 | CC(=O)c1cccc(Nc2c3c(nc4ccccc24)CCC3)c1 | 12.8% (inactive)
7 | Cc1ccc2nc3c(c(Nc4cccc(O)c4)c2c1)CCC3 | 7.27% (inactive)
8 | O=C(Cc1ccsc1)Nc1cc(F)ccc1F | 3.38% (inactive)
9 | O=C(COc1ccc(S(=O)(=O)N2CCCCC2)cc1Cl)N1CCOCC1 | -6.77% (inactive)
10 | COc1ccc(Cl)cc1NC(=O)C1CC(=O)N(C2CCCCC2)C1 (configuration not stated) | -8.7% (inactive)
11 | O=C(COC(=O)c1ccc(Br)o1)NCCNC(=O)COC(=O)c1ccc(Br)o1 | -1.54% (inactive)
12 | Cc1cc(C(=O)N2CCC(Cc3ccccc3)CC2)c(C)o1 | -3.49% (inactive)
13 | CCOc1ccc(NC2=NCCCS2)cc1 | -2.96% (inactive)
14 | CCc1ccc(NC2=NCCCS2)cc1 | 39.5% (inactive)
15 | CCCCC(CC)COC(=O)c1ccccc1C(=O)OCC(CC)CCCC (configuration not stated) | -4.54% (inactive)
16 | COC(=O)[C@@H](N)CCCN=C(N)N[N+](=O)[O-] | -16.2% (inactive)
17 | CCOc1ccc(OCCSc2nc(N)cc(=O)[nH]2)cc1 | 12.9% (inactive)
18 | C=CCNC(=O)c1cc2cccc(OC)c2oc1=O | -9.75% (inactive)
19 | COCC(=O)NNS(=O)(=O)c1ccccc1[N+](=O)[O-] | 0.41% (inactive)
20 | Cc1c(-n2cc(C(=O)O)c(=O)c3cc(F)c(N4CCCC(O)C4)c(F)c32)c(=O)n(-c2ccccc2)n1C (configuration not stated) | 2.49% (inactive)
21 | O=S(=O)(c1ccc(F)c(F)c1F)N1CCN(C(=S)NC2CC3CCC2C3)CC1 (configuration not stated) | 3.26% (inactive)
22 | COc1ccc(-c2noc(N3CCCC(C(=O)Nc4ccccc4F)C3)n2)cc1 (configuration not stated) | 4.79% (inactive)
23 | CC1CCN(c2c(NCC3CCC(C(=O)NCc4ccccc4)CC3)c(=O)c2=O)CC1 (configuration not stated) | -9.12% (inactive)
24 | S=C(NC1CC2CCC1C2)N1CCN(c2cccc(Cl)c2)CC1 (configuration not stated) | 15.8% (inactive)
25 | CC1CCCN(C(=S)NCc2ccccc2)C1 (configuration not stated) | -5.12% (inactive)

Row | SMILES | inhibition
26 | Cc1ccccc1N1C(=O)c2sc3nc4c(c(=O)n3c2C1=O)CCC4 | 0.93% (inactive)
27 | O=C(OCCN=C1NS(=O)(=O)c2ccccc21)c1ccco1 | 5.3% (inactive)
28 | O=C(c1cccc(S(=O)(=O)N2CCCC2)c1)N1CCN(c2ccccc2F)CC1 | -7.17% (inactive)
29 | O=C(CSc1nc2[nH]ncc2c(=O)n1-c1ccc(Cl)c(Cl)c1)NCc1ccccc1Cl | -3.93% (inactive)
30 | C/C(=N\NC(=O)c1cccnc1)c1ccccc1 | -2.72% (inactive)
31 | CC(=O)Nc1ccc(S(=O)(=O)NCC2CCC(C(=O)NCCCN3CCCC3=O)CC2)cc1 (configuration not stated) | -3.51% (inactive)
32 | COc1ccc(S(=O)(=O)N2CCc3ccccc32)cc1C(=O)O | 0.91% (inactive)
33 | O=C(NCc1cccnc1)c1cc(Sc2ccc(F)cc2F)nc2ccccc12 | -9.05% (inactive)
34 | COc1ccc(CC(=O)NNC(=S)NC(=O)c2cccnc2)cc1 | 9.02% (inactive)
35 | Cc1n[nH]c(C)c1CCNC(=O)C1CCC(=O)N(CCc2cccc(F)c2)C1 (configuration not stated) | -2.89% (inactive)
36 | COC(=O)C(C)NC(=S)N1CC2C[C@@H](C1)Cn1c2cccc1=O (some centres not stated) | 3.1% (inactive)
37 | COC(=O)CC1C(=O)NCCN1C(=S)Nc1ccc(F)cc1 (configuration not stated) | 4.44% (inactive)
38 | CCn1cc(C(=O)O)c(=O)c2cnc(N3CCN(C(=S)Nc4ccc(F)cc4)CC3)nc21 | -5.98% (inactive)
39 | COC(=O)C1=C(N)Oc2cc(N(C)C)ccc2C1c1ccccc1OC (configuration not stated) | -7.55% (inactive)
40 | Cc1ccc(CNC(=O)CSCc2ccccc2F)cc1 | 3.95% (inactive)
41 | Cc1ccccc1N1CC(C(=O)NC2CCCC2)CC1=O (configuration not stated) | -18.4% (inactive)
42 | CCCNC(=O)COc1coc(CN2CCN(c3cccc(Cl)c3)CC2)cc1=O | 9.58% (inactive)
43 | Cc1c(NC(=O)c2nn3c(c2Br)NC(c2ccccc2)CC3C(F)(F)F)c(=O)n(-c2ccccc2)n1C (configuration not stated) | -3.46% (inactive)
44 | OC1CCCN(Cc2cccc3ccccc23)C1 (configuration not stated) | -1.87% (inactive)
45 | c1cc2ccc3ccc(CN4CCOCC4)c4ccc(c1)c2c34 | -8.34% (inactive)
46 | Cc1nnc(NC(=O)CCSc2ccc(Cl)cc2)s1 | -3% (inactive)
47 | COc1ccc2c(c1)CC(N1CCN(C)CC1)c1cc(OC)ccc1S2 (configuration not stated) | 21.4% (inactive)
48 | Fc1ccc2c(c1)Sc1ccc(Cl)cc1CC2N1CCN(CCC2OCCO2)CC1 (configuration not stated) | 12.3% (inactive)
49 | CSc1ccc2c(c1)C(N1CCN(C)CC1)Cc1ccccc1S2 (configuration not stated) | 12.9% (inactive)
50 | COCCCN1CCN(C2Cc3ccccc3Sc3ccc(Cl)cc32)CC1 (configuration not stated) | 1.9% (inactive)

Row | SMILES | inhibition
51 | CN1CCN(CCOC2Cc3ccccc3Sc3ccc(Cl)cc32)CC1 (configuration not stated) | -19.4% (inactive)
52 | CC(C)c1ccc2c(c1)C(N1CCN(C)CC1)Cc1cccnc1S2 (configuration not stated) | 15.7% (inactive)
53 | Cc1cc(C)c(C(=O)/C=C/c2cccc3ccccc23)c(=O)[nH]1 | -11.9% (inactive)
54 | CCn1c(=O)cc(SCC(=O)N2CCOCC2)c2ccccc21 | 0.81% (inactive)
55 | Cc1cccc(OCCc2c(C)[nH]c(=S)[nH]c2=O)c1 | -1.55% (inactive)
56 | NC(=O)CSc1nnc(Cn2c(=O)sc3ccccc32)n1CCc1ccccc1 | 1.95% (inactive)
57 | COc1cccc(NC(=O)CCCCCN2C(=O)[C@@H]3Cc4ccccc4CN3C2=O)c1 | 6.78% (inactive)
58 | CCN1C(=O)CSC1=Nc1ccc(OC)cc1 | -7.25% (inactive)
59 | COc1cc(OC)c(OC)cc1CNCCNC(=O)c1nonc1N | 6.25% (inactive)
60 | CN1CCN(C2Cc3ccc(F)cc3Sc3cc(F)c(Cl)cc32)CC1 (configuration not stated) | 8.23% (inactive)
61 | CCOC(=O)c1cccnc1NC(=O)c1ccccc1 | -7.33% (inactive)
62 | COc1ccccc1C(=O)NC(C(=O)NCCc1nc2ccccc2[nH]1)=C(C)C | -1.36% (inactive)
63 | OCCCCCNc1ncnc2ccccc12 | 2.05% (inactive)
64 | CCN(CC)CCCNc1ncnc2ccccc12 | 0.53% (inactive)
65 | CC(C)OCCCNc1ncnc2c1[nH]c1ccccc12 | 11.2% (inactive)
66 | COc1ccc(CNc2ncnc3c2[nH]c2cc(OC)c(OC)cc23)cc1 | 3.65% (inactive)
67 | O=c1c2[nH]c3ccccc3c2ncn1CCC1=CCCCC1 | -7.17% (inactive)
68 | OCCCNc1ncnc2c1[nH]c1ccccc12 | 2.26% (inactive)
69 | CCOCCCNc1ncnc2c1[nH]c1ccccc12 | 0.37% (inactive)
70 | COCCNc1ncnc2c1[nH]c1ccccc12 | 8.5% (inactive)
71 | COc1cc([N+](=O)[O-])cc(/C=N/NC(=O)c2cc(-c3ccccc3)nc3ccccc23)c1O | -2.11% (inactive)
72 | O=C(CCC(=O)c1ccc(F)cc1)NC1CCCN(Cc2ccccc2F)C1 (configuration not stated) | -3.89% (inactive)
73 | O=C(c1cc(Br)ccc1Cl)N1CCCC1 | 6% (inactive)
74 | Cc1ccc(NS(=O)(=O)c2ccc(C(=O)NCC(c3ccco3)N(C)C)cc2)cc1 (configuration not stated) | -2.21% (inactive)
75 | CCOC(=O)C1=C(O)c2ccccc2C(=O)/C1=C\c1ccc(CC)cc1 | -9.78% (inactive)

Row | SMILES | inhibition
76 | CCCc1ccc(/C=C2\C(=O)c3ccccc3C(O)=C2C(=O)OCC)cc1 | -2.52% (inactive)
77 | Nc1ccc(C(=O)Oc2ccc([N+](=O)[O-])cc2)c(O)c1 | -25% (inactive)
78 | N#CCC(=O)Nc1ccc(C(=O)OCC(=O)Nc2ccccc2Sc2ccccc2)cc1 | -5.37% (inactive)
79 | Cc1ccccc1OCC(O)CN1CCN(c2ccc(Cl)cc2)CC1 (configuration not stated) | 6.16% (inactive)
80 | CNNC(=S)Nc1cccc(C(F)(F)F)c1 | 6.82% (inactive)
81 | Nc1ccc2c(c1)N1CCN=C1S2 | -12.9% (inactive)
82 | O=C(CC1SC2=NCCN2C1=O)Nc1ccc(Cl)cc1 (configuration not stated) | -0.31% (inactive)
83 | Cc1ccc(O)c(-c2cc(C(F)(F)C(F)F)[nH]n2)c1 | -3.16% (inactive)
84 | FC(F)C(F)(F)c1cc(-c2ccccc2)n[nH]1 | 5.29% (inactive)
85 | O=c1nc(-c2ccccc2)n(-c2ccc(Cl)cc2)[nH]1 | -11% (inactive)
86 | Cc1ccc(OCCC(=O)Nc2ccc(S(=O)(=O)Nc3cc(C)nc(C)n3)cc2)cc1 | -3.66% (inactive)
87 | Cn1c(SCC(=O)N/N=C/c2ccc([N+](=O)[O-])s2)nnc1-c1ccccc1 | 17.5% (inactive)
88 | Cc1ccc(C(=O)N/N=C/c2ccc([N+](=O)[O-])s2)cc1 | -14.9% (inactive)
89 | Cc1ccc(C(=O)N/N=C\c2cccs2)cn1 | -3.85% (inactive)
90 | COC(=O)N/N=C/c1ccc([N+](=O)[O-])s1 | -3.8% (inactive)
91 | Cn1c(SCC(=O)N/N=C/c2cc([N+](=O)[O-])ccc2O)nnc1-c1ccccc1 | 2.1% (inactive)
92 | O=C(N/N=C/c1ccc([N+](=O)[O-])s1)c1ccncc1 | -1.03% (inactive)
93 | Cc1cc(C(=O)N/N=C/c2ccc([N+](=O)[O-])s2)n[nH]1 | 21.5% (inactive)
94 | O=C(N/N=C\c1ccc([N+](=O)[O-])s1)c1cncc(Br)c1 | -10.5% (inactive)
95 | O=C(Nc1ccc2c(c1)CCC2)c1ccc(Cl)nc1 | 8.38% (inactive)
96 | COC/C=C/C1=CC2=CC(=O)C(C)(OC(=O)c3cnc4ccccc4n3)C(=O)C2=CN1c1cccc(C#N)c1 (configuration not stated) | 0.42% (inactive)
97 | O=C(CSc1nccc(=O)[nH]1)N1CCOCC1 | -10% (inactive)
